# From PubChem BioAssay AID1345085 (National Center for Advancing Translational Sciences (NCATS), 2018)
# Records with an inconclusive call do not appear. Active and inactive are the calls of the source. Calls come from the whole dose curve; as a rule, active = well fitted cell-killing curve with a large enough effect; inconclusive = small, poorly fitted or top-dose-only effect, or effect the other way; inactive = no such curve, though single readings can be large or run the other way.
# Tested on: PA-1
# Assay: Confirmatory qHTS for gynecologic anti-cancer compounds from libraries of approved drugs and bioactive compounds; note: nearly all actives have a fitted effect of over 55% in size
# Details: gynecologic cancer cell panel viability, ATPlite luminescence, 48 h; series mostly up to 57.6 µM
# How it was run: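 Seeding 1,000 cells per well preceded overnight (16 h) attachment, after which 48 h drug treatment across 57.5 uM–0.977 nM (11 points) was applied. Remaining cellular ATP, detected by ATPlite luminescence, defined IC50.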
# Potency is the fitted concentration of half-maximal effect.
row,SMILES,Potency
1,COc1cccc2c1C(=O)c1c(O)c3c(c(O)c1C2=O)C[C@@](O)(C(=O)CO)C[C@@H]3O[C@H]1C[C@H](N)[C@H](O[C@@H]2CCCCO2)[C@H](C)O1,0.685 µM (active)
2,COc1cc(N2CCC(N)CC2)ccc1Nc1ncc(Cl)c(-c2c[nH]c3ccccc23)n1,19.3 µM (active)
3,CNC(=O)c1ccccc1Nc1nc(Nc2ccc(N3CCOCC3)cc2OC)ncc1Cl,1.72 µM (active)
4,O=C(c1ccc(/C=C/c2n[nH]c3ccccc23)cc1)N1CCNCC1,6.11 µM (active)
5,O=c1[nH]c(=O)n([C@H]2C[C@H](O)[C@@H](CO)O2)cc1C(F)(F)F,1.93 µM (active)
6,COCCOc1nc(-c2ccc(Cl)c(Cl)c2)n(-c2ccc(NC(=O)CCl)cc2)n1,8.63 µM (active)
7,CCCC(=O)O[C@]1(C(=O)CCl)[C@@H](C)C[C@H]2[C@@H]3CCC4=CC(=O)C=C[C@]4(C)[C@@]3(F)C(=O)C[C@@]21C,19.3 µM (active)
8,CC(C)C[C@H](NC(=O)[C@H](CCc1ccccc1)NC(=O)CN1CCOCC1)C(=O)N[C@@H](Cc1ccccc1)C(=O)N[C@@H](CC(C)C)C(=O)[C@@]1(C)CO1,2.43 µM (active)
9,Cc1nc2ccc(CN(C)c3ccc(C(=O)NC(CCC(=O)O)C(=O)O)s3)cc2c(=O)[nH]1 (configuration not stated),0.137 µM (active)
10,COc1ccc2cc3[n+](cc2c1OC)CCc1cc2c(cc1-3)OCO2,0.968 µM (active)
11,CN1CCCC(n2nc(Cc3ccc(Cl)cc3)c3ccccc3c2=O)CC1 (configuration not stated),27.3 µM (active)
12,CC[C@]1(O)C[C@@H]2CN(CCc3c([nH]c4ccccc34)[C@@](C(=O)OC)(c3cc4c(cc3OC)N(C)[C@H]3[C@@](O)(C(=O)OC)[C@H](OC(C)=O)[C@]5(CC)C=CCN6CC[C@]43[C@@H]65)C2)C1,0.109 µM (active)
